Source: PubChem BioAssay AID1159580 (chemical genetic matrix, 2015)
Several values for one entry are separate records, joined by “and”; a condition that tells them apart may be missing. Identical values can stand only once. About 2,000 (36%) of roughly 5,500 compounds were called active. About 18% were inconclusive and are not listed. Cut-off read from the data, not from the text of the source: active = normalized growth mostly below about 0.91 (no sharp cut-off); inconclusive = no clear call, values can overlap the other calls; inactive = mostly above about 0.92. The list shows a part of the results.

Assay: chemical genetic growth profiling, strain panel (AID 1159580);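 note: tested at 20 µM; growth read once vehicle control cultures reached saturation at 30 °C; 1 = growth at the plate median or of vehicle wells; lower values mean less growth of the strain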
Conditions: S. cerevisiae deletion strains, growth OD

Measured: normalized growth

CCCN(CCC)c1c([N+](=O)[O-])cc(C(F)(F)F)cc1[N+](=O)[O-]
inactive: locus YAL013W, strain DEP1, stronger effect = lower value 1.02 | locus YAL021C, strain ccr4, stronger effect = lower value 1 | locus YAL026C, strain drs2, stronger effect = lower value 0.999 | locus YAL030W, strain snc1, stronger effect = lower value 1 | locus YBL061C, strain skt5, stronger effect = lower value 1.01 | locus YBR009C, strain hhf1, stronger effect = lower value 0.995 | locus YBR021W, strain FUR4, stronger effect = lower value 1.03 | locus YBR023C, strain chs3, stronger effect = lower value 1.01 | locus YBR171W, strain sec66, stronger effect = lower value 0.985 | locus YBR229C, strain ROT2, stronger effect = lower value 1 | locus YBR231C, strain swc5, stronger effect = lower value 1.02 | locus YBR279W, strain paf1, stronger effect = lower value 1.01 | locus YCL011C, strain gbp2, stronger effect = lower value 0.97 | locus YCL016C, strain dcc1, stronger effect = lower value 1 | locus YCL029C, strain bik1, stronger effect = lower value 1.01 | locus YCL061C, strain MRC1, stronger effect = lower value 0.984 | locus YCL069W, strain vba3, stronger effect = lower value 0.977 | locus YCR088W, strain abp1, stronger effect = lower value 0.976 | locus YDL005C, strain med2, stronger effect = lower value 1.01 | locus YDL035C, strain GPR1, stronger effect = lower value 1.04 | locus YDL040C, strain nat1, stronger effect = lower value 1 | locus YDL074C, strain BRE1, stronger effect = lower value 1.04 | locus YDL101C, strain DUN1, stronger effect = lower value 0.997 | locus YDL134C, strain PPH21, stronger effect = lower value 0.995 | locus YDL185W, strain tfp1, stronger effect = lower value 1.02 | locus YDL192W, strain arf1, stronger effect = lower value 1.02 | locus YDR001C, strain nth1, stronger effect = lower value 0.981 | locus YDR069C, strain doa4, stronger effect = lower value 1.02 | locus YDR101C, strain arx1, stronger effect = lower value 1.01 | locus YDR137W, strain rgp1, stronger effect = lower value 0.957 | locus YDR150W, strain NUM1, stronger effect = lower value 1.02 | locus YDR159W, strain sac3, stronger effect = lower value 0.989 | locus YDR162C, strain NBP2, stronger effect = lower value 1 | locus YDR195W, strain ref2 0.987 | locus YDR297W, strain sur2, stronger effect = lower value 1 | locus YDR318W, strain mcm21, stronger effect = lower value 1.01 | locus YDR334W, strain swr1, stronger effect = lower value 0.994 | locus YDR335W, strain msn5, stronger effect = lower value 1.01 | locus YDR388W, stronger effect = lower value 1 | locus YDR392W, strain spt3, stronger effect = lower value 0.919 | locus YDR502C, strain sam2, stronger effect = lower value 1.02 | locus YEL003W, strain gim4, stronger effect = lower value 0.974 | locus YEL037C, strain rad23, stronger effect = lower value 0.988 | locus YEL061C, strain CIN8 (second series), stronger effect = lower value 0.981 | locus YEL061C, strain CIN8, stronger effect = lower value 1.01 | locus YER015W, strain faa2, stronger effect = lower value 1.01 | locus YER016W, strain bim1, stronger effect = lower value 1 | locus YER110C, stronger effect = lower value 1.01 | locus YER111C, strain swi4, stronger effect = lower value 0.98 | locus YER155C, strain BEM2 (second series), stronger effect = lower value 1 | locus YER155C, strain BEM2, stronger effect = lower value 1.01 | locus YER167W, strain BCK2, stronger effect = lower value 0.997 | locus YFR010W, strain ubp6, stronger effect = lower value 0.996 | locus YGL078C, strain dbp3, stronger effect = lower value 1.01 | locus YGL086W, strain mad1, stronger effect = lower value 1.01 | locus YGL167C, strain pmr1, stronger effect = lower value 1.01 | locus YGL173C, strain kem1, stronger effect = lower value 1.02 | locus YGL227W, strain vid30, stronger effect = lower value 0.982 | locus YGL240W, strain doc1, stronger effect = lower value 1.05 | locus YGL248W, strain PDE1, stronger effect = lower value 0.99 | locus YGL253W, strain hxk2, stronger effect = lower value 1.01 | locus YGR078C, strain PAC10, stronger effect = lower value 1.02 | locus YGR135W, strain pre9, stronger effect = lower value 1.02 | locus YGR229C, strain SMI1, stronger effect = lower value 1.01 | locus YGR252W, strain gcn5, stronger effect = lower value 1.05 | locus YHR013C, strain ard1, stronger effect = lower value 1.06 | locus YHR027C, strain rpn1, stronger effect = lower value 1.03 | locus YHR030C, strain SLT2, stronger effect = lower value 1.01 and 0.97 | locus YHR079C, strain IRE1 (second series), stronger effect = lower value 1.02 | locus YHR079C, strain IRE1, stronger effect = lower value 0.979 | locus YHR094C, strain hxt1, stronger effect = lower value 1.01 | locus YHR129C, strain ARP1, stronger effect = lower value 0.99 | locus YHR142W, strain chs7, stronger effect = lower value 0.975 | locus YHR200W, strain rpn10, stronger effect = lower value 1.01 | locus YIL066C, strain RNR3, stronger effect = lower value 1.02 | locus YIL073C, strain SPO22, stronger effect = lower value 1.04 | locus YIL125W, strain kgd1, stronger effect = lower value 1 | locus YIR030C, strain dcg1, stronger effect = lower value 1.01 | locus YJL092W, strain hpr5, stronger effect = lower value 0.976 | locus YJL095W, strain BCK1 (second series), stronger effect = lower value 1.01 | locus YJL095W, strain BCK1, stronger effect = lower value 0.99 and 0.98 | locus YJL115W, strain asf1, stronger effect = lower value 0.998 | locus YJL129C, strain trk1, stronger effect = lower value 0.96 | locus YJL134W, strain LCB3, stronger effect = lower value 1 | locus YJL154C, strain vps35, stronger effect = lower value 0.978 | locus YJL164C, strain tpk1, stronger effect = lower value 0.991 | locus YJL166W, strain qcr8, stronger effect = lower value 1.02 | locus YJL168C, strain set2, stronger effect = lower value 1.01 | locus YJL187C, strain SWE1 (second series), stronger effect = lower value 1.02 | locus YJL187C, strain SWE1, stronger effect = lower value 1.01 | locus YJR043C, strain POL32, stronger effect = lower value 1.01 | locus YJR066W, strain TOR1, stronger effect = lower value 0.914
